# Only some compounds are listed: those with a hit (about 1.7% of all), similar ones and a draw of the others.
# LYPLA2 counter: counter-screen for PME1 inhibitors: inhibitors of human LYPLA2; inhibition, % at 5.9 µM; recombinant LYPLA2, FP-Rh probe fluorescence polarization; O95372; 320,000 tested, 0.38% active; AID 2177;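 active means inhibition above the screen-wide mean plus 3 SD, limit set per campaign, cut at about 26% in these data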;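 further: 0% = LYPLA2 with DMSO and 100% = wells lacking LYPLA2 enzyme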
# Rin1 Abl inh: human Rin1-Abl interaction inhibition. 360,000 tested, 0.4% active. TR-FRET Rin1/Abl binding, biochemical. inhibition, % at 7.35 µM. P00519+Q13671; in the data active means inhibition above about 5%, passing the limit was not always enough
# Target sequence (P00519 whole entry, looked up): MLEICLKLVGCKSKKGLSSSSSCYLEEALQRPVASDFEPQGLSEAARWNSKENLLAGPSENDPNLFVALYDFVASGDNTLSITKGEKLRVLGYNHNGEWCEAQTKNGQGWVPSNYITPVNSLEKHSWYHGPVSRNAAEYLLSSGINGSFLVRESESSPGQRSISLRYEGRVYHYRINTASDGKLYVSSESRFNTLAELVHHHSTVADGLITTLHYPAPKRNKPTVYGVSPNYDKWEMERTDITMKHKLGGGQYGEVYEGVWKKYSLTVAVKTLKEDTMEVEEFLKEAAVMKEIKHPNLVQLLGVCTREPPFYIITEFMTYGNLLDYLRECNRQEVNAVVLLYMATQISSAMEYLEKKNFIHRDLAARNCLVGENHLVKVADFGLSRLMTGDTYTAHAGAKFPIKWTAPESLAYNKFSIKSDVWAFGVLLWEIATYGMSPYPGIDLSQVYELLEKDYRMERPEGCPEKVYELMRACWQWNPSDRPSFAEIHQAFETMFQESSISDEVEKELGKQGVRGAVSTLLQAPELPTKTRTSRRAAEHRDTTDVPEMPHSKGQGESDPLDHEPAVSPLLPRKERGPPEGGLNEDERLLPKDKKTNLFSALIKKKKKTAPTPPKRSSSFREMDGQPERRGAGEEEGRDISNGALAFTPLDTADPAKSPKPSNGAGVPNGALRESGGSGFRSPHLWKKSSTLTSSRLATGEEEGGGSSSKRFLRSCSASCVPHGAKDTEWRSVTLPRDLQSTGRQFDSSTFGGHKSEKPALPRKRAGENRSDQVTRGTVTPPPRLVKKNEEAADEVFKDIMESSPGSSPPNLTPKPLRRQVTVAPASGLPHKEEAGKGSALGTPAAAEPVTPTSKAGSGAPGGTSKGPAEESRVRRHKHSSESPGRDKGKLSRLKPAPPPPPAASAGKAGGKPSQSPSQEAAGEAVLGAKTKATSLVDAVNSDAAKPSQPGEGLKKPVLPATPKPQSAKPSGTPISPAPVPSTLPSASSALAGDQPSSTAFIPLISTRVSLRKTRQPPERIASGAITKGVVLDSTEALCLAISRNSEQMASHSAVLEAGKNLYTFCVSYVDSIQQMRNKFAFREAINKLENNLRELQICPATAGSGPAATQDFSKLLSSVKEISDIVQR
# Target sequence (Q13671 whole entry, looked up): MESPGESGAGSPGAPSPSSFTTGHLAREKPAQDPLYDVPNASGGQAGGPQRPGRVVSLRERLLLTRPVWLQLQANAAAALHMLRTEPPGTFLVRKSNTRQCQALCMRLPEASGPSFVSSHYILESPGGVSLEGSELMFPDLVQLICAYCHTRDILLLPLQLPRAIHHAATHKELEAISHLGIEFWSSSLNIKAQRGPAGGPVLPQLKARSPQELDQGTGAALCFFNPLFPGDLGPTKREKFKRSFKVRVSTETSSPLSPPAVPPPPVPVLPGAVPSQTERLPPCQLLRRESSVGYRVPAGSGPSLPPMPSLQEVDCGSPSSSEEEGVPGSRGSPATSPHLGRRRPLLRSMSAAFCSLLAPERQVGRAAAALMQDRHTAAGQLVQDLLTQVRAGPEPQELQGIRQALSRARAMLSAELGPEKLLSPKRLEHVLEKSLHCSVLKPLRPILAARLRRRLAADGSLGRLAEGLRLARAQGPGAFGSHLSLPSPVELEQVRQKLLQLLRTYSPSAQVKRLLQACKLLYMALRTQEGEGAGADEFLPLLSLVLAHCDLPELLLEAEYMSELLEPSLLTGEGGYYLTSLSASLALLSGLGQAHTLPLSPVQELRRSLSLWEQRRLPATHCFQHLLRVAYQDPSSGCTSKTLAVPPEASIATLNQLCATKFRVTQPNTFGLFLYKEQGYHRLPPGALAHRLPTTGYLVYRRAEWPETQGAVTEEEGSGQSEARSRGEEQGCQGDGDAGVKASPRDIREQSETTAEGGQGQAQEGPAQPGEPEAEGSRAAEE
# Hck Nef HTS: inhibitors of human Hck kinase activated by Nef. 220,000 tested, 0.68% active. inhibition, % at 20 µM. Recombinant Hck-YEEI plus Nef, Z-Lyte FRET kinase assay. AID 463187;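 active means Hck-Nef kinase inhibition above about 50%, limit read from the data; inactive means inhibition below that limit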;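 further: 0% = DMSO with Hck plus Nef and 100% = Hck alone without Nef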
# LYPLA1 inh: LYPLA1 (human) inhibition in PME1 counter-screen; recombinant LYPLA1, FP-Rh probe fluorescence polarization; inhibition, % at 5.9 µM; 320,000 tested, 0.16% active;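 active means inhibition above the mean of all tested compounds plus 3 SD, set per campaign, cut at about 14% in these data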;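 further: inhibitors block serine hydrolase probe labeling of LYPLA1 so polarization falls; 0% = enzyme with DMSO and 100% = wells lacking LYPLA1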
# p97 ATPase inh: inhibitors of human p97 ATPase; 220,000 tested, 0.42% active; P55072; inhibition, % at 8 µM; recombinant p97 ATPase, Kinase-Glo ATP luminescence, 3 h; in the data active means inhibition above about 15%;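 further: 0% = DMSO vehicle and 100% = wells lacking enzyme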
# PREPL inh: human PREPL enzyme inhibition | 320,000 tested, 0.68% active | recombinant PREPL, fluorescence polarization activity-based probe | inhibition, % at 5.96 µM; in the data active means inhibition above about 43%;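 further: 0% = enzyme with DMSO and 100% = wells lacking enzyme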
# Rin1-Abl confirm: Rin1-Abl interaction inhibition confirmation. 1,300 tested, 49% active. inhibition, % at 7.35 µM. AID 602124. TR-FRET Rin1-Abl binding, purified proteins. shares compounds with Rin1 Abl inh
# GFP quench-1: counter-screen for Rin1-Abl inhibitors: GFP fluorescence quenchers; inhibition, % at 6.75 µM; 1,300 tested, 8.5% active; shares compounds with Rin1 Abl inh; inhibitors/quenchers counterscreen;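 further: ABL1-eGFP fusion protein alone without its partner RIN1-SBP; 0% = protein with vehicle and 100% = wells lacking protein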
# GFP quench DR: counter-screen for Rin1-Abl inhibitors: GFP quenchers, dose response; shares compounds with Rin1 Abl inh; GFP fluorescence interference/quenching counterscreen; IC50, µM; 230 tested, under 10 active; AID 602182; call rule not given here;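 further: ABL1-eGFP fusion protein alone without its RIN1 binding partner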
# GFP quench-2: GFP quenching artifact for Rin1-Abl inhibitor hits; GFP fluorescence quenching counterscreen, biochemical; IC50, µM; shares compounds with Rin1 Abl inh; 25 tested, under 10 active; call rule not given here
# * marks the source's active call; other numbers are inactive results; · = no result given. Unless noted, no stated cut-off is given here; in the data, active means inhibition above about 6.5%; inactive means the rest.
SMILES,LYPLA2 counter,Rin1 Abl inh,Hck Nef HTS,LYPLA1 inh,p97 ATPase inh,PREPL inh,Rin1-Abl confirm,GFP quench-1,others
Cc1nc2ccc(NC(=O)CSc3nnc(C)s3)cc2[nH]1,0,2,·,1,·,2,·,·,
C=CCN(CC=C)C(=S)NC(=O)Cc1cccc2ccccc12,-8,10*,24,-5,1,-3,-2,-1,
O=C(O)c1cc(NN=Nc2cccc(S(=O)(=O)O)c2)cc([N+](=O)[O-])c1,3,-3,·,2,·,4,·,·,
CCOc1ccc(CCNC(=O)CN2C(=O)c3cccnc3Oc3ccc(C)cc32)cc1OCC,-4,36*,·,-1,·,4,41*,0,GFP quench DR=>67
Cc1cnc(NC(=O)c2ccc3ncsc3c2)s1,·,-1,·,·,·,·,·,·,
CN(Cc1ccc(C(C)(C)C)cc1)C(=O)C1CSC2(C)CCC(=O)N12 (stereo not given),1,12*,·,-3,·,19,-3,-1,
O=C(COC(=O)c1cc(Br)ccc1O)c1ccc(F)cc1,·,2,·,·,·,8,·,·,
CC(C)N(CC(N)=O)C(=O)c1sc2cc(F)ccc2c1Cl,1,7.0*,15,-1,4,-7,0,1,
Cc1nc2ccc3nc(NC(=O)c4ccco4)sc3c2s1,-10,-2,0,-9,2,11,·,·,
Cc1ccccc1C(=O)N1CCC(C(=O)Nc2ccc(S(=O)(=O)N3CCCCC3)cc2)CC1,8,12*,·,1,·,9,7.8*,-1,
CC(NC(=O)CCc1ccccc1)c1ccc2c(c1)OCO2 (stereo not given),0,-3,·,3,·,9,·,·,
CCCC(=O)NC(c1ccco1)c1cc([N+](=O)[O-])c2cccnc2c1O (stereo not given),5,9.3*,26,-1,10,6,-3,5,
CCOC(=O)c1sc(NC(=O)C2CC(=O)N(c3ccc(OCC)cc3)C2)nc1C (stereo not given),-2,-2,·,-4,·,3,·,·,
COc1ccccc1OCc1ccc(C(=O)N2CCN(C(=O)c3ccco3)CC2)cc1,6,10*,1,4,-1,7,21*,0,GFP quench DR=>68
O=C(c1ccco1)N1CCN(Cc2cc(=O)c(OCc3ccccc3Cl)co2)CC1,10,14*,·,1,·,4,10*,1,
O=C(c1ccc(F)cc1)C1CCN(C(=O)c2c(F)cccc2F)CC1,10,0,·,3,·,-4,·,·,
NC(CO)C(=O)NNCc1ccc(O)c(O)c1O (stereo not given),-31,37*,11,-18,7,30,29*,6,
O=C(NCCCNC(=O)c1cc(Cl)ccc1Cl)c1ccccn1,-8,-1,·,-2,·,7,·,·,
Cc1cc([N+](=O)[O-])c2ccccc2c1NS(=O)(=O)c1ccccc1,·,-2,·,·,·,·,·,·,
COc1ccc(C(=O)OCC(=O)Nc2cccc(S(=O)(=O)NC3=NCCCCC3)c2)cc1[N+](=O)[O-],·,1,·,·,·,·,·,·,
COc1ccc(C(=O)NC(=S)Nc2cccnc2)cc1OC,3,8.9*,19,-1,-2,3,-2,-1,
CS(=O)(=O)N(CC(=O)Nc1ccc(S(=O)(=O)N2CCOCC2)cc1)c1ccccc1Br,-3,9.4*,20,0,3,13,-3,2,
CN(C)c1ccc(-c2[nH][nH]c(=O)c2NC(=O)c2ccc3ccccc3n2)cc1,·,36*,·,·,·,·,10*,3,
O=C(COc1ccc(Cl)cc1)NCc1nnc(SCC(=O)N2CCCC2)o1,0,0,-17,-1,-2,8,·,·,
CN(Cc1ccccc1)S(=O)(=O)c1ccc(Cl)c(C(=O)N2CCC2)c1,4,22*,·,3,·,17,17*,0,GFP quench DR=>67
SMILES,LYPLA2 counter,Rin1 Abl inh,Hck Nef HTS,LYPLA1 inh,p97 ATPase inh,PREPL inh,Rin1-Abl confirm,GFP quench-1,others
Cc1cc(C)c(NC(=O)C2CCCO2)c(C)c1 (stereo not given),-3,-3,·,3,·,2,·,·,
Oc1ccc(/C=N/N2CCOCC2)c(O)c1O,-3,30*,20,0,4,13,33*,7,GFP quench DR=>68
Cc1ccc(C(=O)OCC(=O)NNC(=O)COc2ccc(Cl)cc2)c(O)c1,-4,-2,·,1,·,-4,·,·,
COc1ccccc1CC(NC(C)=O)C(=O)NC1CCN(S(=O)(=O)c2ccc(NC(C)=O)cc2)CC1 (stereo not given),-1,12*,·,0,·,0,-1,-1,
O=C(CNC(=O)c1cccc(F)c1)NC1CC1,·,0,·,·,·,5,·,·,
Cc1cc(=O)n(-c2ccc(C(=O)O)cc2)[nH]1,-5,8.3*,20,-5,14,8,0,-1,
N/C(=N\OC(=O)c1ccc([N+](=O)[O-])cc1)c1cccnc1,1,1,3,3,2,24,·,·,
CC(NC(=O)N1CCOCC1)c1ccccc1 (stereo not given),4,-1,·,3,·,0,·,·,
CN(C)S(=O)(=O)c1ccc(NC(=O)C2CC(=O)N(Cc3ccccc3Cl)C2)cc1 (stereo not given),8,3,·,2,·,-2,·,·,
CCCN1/C(=C(\C#N)C2=NS(=O)(=O)c3ccccc32)N(C)c2ccccc21,·,2,·,·,·,·,·,·,
CC(C)Cn1cnc2c(c1=N)C(c1ccccc1)C1=C(CC(C)(C)CC1=O)O2 (stereo not given),-4,7.0*,14,0,5,2,1,-1,
CC(=O)Nc1ccc(NC(=O)C2CCN(C(=O)c3cccs3)CC2)cc1,-4,47*,18,-4,-1,-3,71*,-5,GFP quench DR=>68;GFP quench-2=>68
Cc1ccc(S(=O)(=O)N2CCCCC2)cc1C(=O)NC1CCCCC1,3,-2,·,-1,·,26,·,·,
CCOC(=O)c1ccc(CC(=O)c2ccc(O)c(O)c2O)o1,·,14*,5,·,5,·,7.3*,16*,
C[C@@H]1CN[C@H](CCO)/C1=C\c1ccccc1,·,-4,·,·,·,·,·,·,
CC(NS(=O)(=O)c1ccc2ccccc2c1)c1ccccn1 (stereo not given),·,4,·,·,·,-1,·,·,

# Screens: PubChem BioAssay, several laboratories
